Assay results: PubChem BioAssay (Tox21)
Inconclusive results are not listed. Calls of active or inactive are those of the source. Unless noted, calls follow the shape of the dose curve; as a rule, active = well fitted curve in the direction sought with a large enough effect in the repeat runs; inconclusive = weak or mixed curves; inactive = flat fitted curve, though single readings scatter.

Experiments:
[1] = qHTS assay to test for compound auto fluorescence at 535 nm (green) in HEK293 cells (AID 720680)
[2] = qHTS assay to test for compound auto fluorescence at 460 nm (blue) in HEK293 cell free culture (AID 720681)
How it was run: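 Test compounds were pinned into cell-free culture medium (DMEM with 10% FBS) and fluorescence was read directly at Ex/Em 405/460 nm. Signals were expressed as fluorescence equivalents of triamterene, with DMSO vehicle as control.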

[3] = qHTS assay to test for compound auto fluorescence at 535 nm (green) in HEK293 cell free culture (AID 720682)
How it was run: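 DMEM + 10% FBS, cell-free; cpd or DMSO pinned in; Ex485/Em535 read; output as fluorescein-equivalent signal.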

[4] = qHTS assay to test for compound auto fluorescence at 590 nm (red) in HEK293 cell free culture (AID 720683)
How it was run: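 Tox21 10K library compounds were pinned into cell-free DMEM with 10% FBS and fluorescence was read at excitation 540 nm. Activity is expressed as Rose Bengal sodium equivalency.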

[5] = qHTS assay to test for compound auto fluorescence at 590 nm (red) in HepG2 cell free culture (AID 720684)
How it was run: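 Red fluorescence (540 nm excitation, 590 nm emission) was measured after compound transfer into cell-free MEM supplemented with 10% FBS. Values are equivalencies against Rose Bengal sodium.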

[6] = qHTS assay to test for compound auto fluorescence at 460 nm (blue) in HepG2 cell free culture (AID 720685)
How it was run: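 Compound (23 nL) or DMSO pinned into cell-free MEM with 10% FBS; blue fluorescence read at 405/460 nm excitation/emission, expressed as auto-fluorescence equivalency to triamterene.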

[7] = qHTS assay to test for compound auto fluorescence at 535 nm (green) in HepG2 cell free culture (AID 720686)
[8] = qHTS assay to test for compound auto fluorescence at 460 nm (blue) in HepG2 cells (AID 720687)
How it was run: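 Cells (2,000/well in MEM with 10% FBS) attached overnight at 37 C, then were exposed to compound or DMSO for 1 hr at 37 C, 5% CO2. Fluorescence read at Ex/Em 405/460 nm, expressed as triamterene-equivalent signal.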

[9] = molecular target: Glucocorticoid receptor (Homo sapiens) (UniProt P04150); assay: qHTS assay to identify small molecule agonists of the glucocorticoid receptor (GR) signaling pathway (AID 720691; active = well fitted activation curve with a large enough effect in the signal ratio in the repeat runs, not every such curve was filed as active; the % refers to the signal ratio)
Sequence of Glucocorticoid receptor (Homo sapiens) (P04150 whole entry, looked up): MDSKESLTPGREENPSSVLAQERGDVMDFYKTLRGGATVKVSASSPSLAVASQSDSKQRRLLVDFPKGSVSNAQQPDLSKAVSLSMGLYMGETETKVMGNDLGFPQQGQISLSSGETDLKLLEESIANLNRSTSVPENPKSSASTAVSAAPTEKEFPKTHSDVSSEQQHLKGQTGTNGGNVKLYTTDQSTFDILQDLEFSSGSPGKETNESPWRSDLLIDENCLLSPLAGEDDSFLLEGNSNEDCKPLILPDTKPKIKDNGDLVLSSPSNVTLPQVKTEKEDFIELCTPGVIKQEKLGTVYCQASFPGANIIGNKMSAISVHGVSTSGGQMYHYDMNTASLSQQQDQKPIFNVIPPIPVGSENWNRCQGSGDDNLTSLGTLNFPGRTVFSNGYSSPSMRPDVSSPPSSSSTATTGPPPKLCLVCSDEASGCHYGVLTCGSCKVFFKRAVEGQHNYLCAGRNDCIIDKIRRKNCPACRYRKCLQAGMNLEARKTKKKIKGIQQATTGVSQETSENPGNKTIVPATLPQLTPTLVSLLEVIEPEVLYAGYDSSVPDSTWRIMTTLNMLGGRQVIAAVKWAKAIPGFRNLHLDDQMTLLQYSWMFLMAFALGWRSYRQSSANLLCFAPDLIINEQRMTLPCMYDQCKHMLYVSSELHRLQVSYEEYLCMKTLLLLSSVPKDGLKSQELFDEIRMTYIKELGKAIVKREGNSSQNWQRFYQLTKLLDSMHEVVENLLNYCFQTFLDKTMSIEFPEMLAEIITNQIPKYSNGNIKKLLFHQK
How it was run: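 Fluorescence intensity from LiveBLAzer B/G FRET substrate (2 h, room temperature) reports beta-lactamase expression driven by the glucocorticoid response element in GR-bla HeLa cells after 18 h compound exposure at 37 C.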

[10] = molecular target: Glucocorticoid receptor (Homo sapiens) (UniProt P04150); assay: qHTS assay to identify small molecule antagonists of the glucocorticoid receptor (GR) signaling pathway (AID 720692; active = well fitted inhibition curve with a large enough effect in the signal ratio in the repeat runs, not every such curve was filed as active; the % refers to the signal ratio)
How it was run: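 HeLa GR-bla cells; cmpd + dex 5 nM final, 18 h 37 C; LiveBLAzer B/G FRET substrate 2 h RT; fluorescence intensity read. Antagonist mode, qHTS.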
% is scaled to controls: 0 for no effect and ±100 for the full control effect.

CC(C)(C)NCC(O)COc1ccc(NC(=O)NC2CCCCC2)cc1 (stereo unspecified)
inactive: outcome [1] | Potency [2] | outcome [3] | outcome [4] | outcome [5] | outcome [6] | outcome [7] | outcome [8] | Potency [9] | Potency [10]

Clc1ccccc1-c1nc(-c2ccncc2)no1
inactive: outcome [1] | Potency [2] | outcome [3] | outcome [4] | outcome [5] | outcome [6] | outcome [7] | outcome [8] | Potency [9]

CC(Cc1ccccc1)(NC(=O)CN)c1ccccc1 (stereo unspecified)
inactive: outcome [1] | Potency [2] | outcome [3] | outcome [4] | outcome [5] | outcome [6] | outcome [7] | outcome [8] | Potency [9]

CCCCCCCCCC(C)C=O (stereo unspecified)
inactive: outcome [1] | Potency [2] | outcome [3] | outcome [4] | outcome [5] | outcome [6] | outcome [7] | outcome [8] | Potency [9]

Nc1nc(Cl)nc2c1ncn2[C@H]1C[C@H](O)[C@@H](CO)O1
inactive: outcome [1] | Potency [2] | outcome [3] | outcome [4] | outcome [5] | outcome [6] | outcome [7] | outcome [8] | Potency [9]

C1CCN(CN2CCCCC2)CC1
inactive: outcome [1] | Potency [2] | outcome [3] | outcome [4] | outcome [5] | outcome [6] | outcome [7] | outcome [8] | Potency [9]

OCCOc1cccc(OCCO)c1
inactive: outcome [1] | Potency [2] | outcome [3] | outcome [4] | outcome [5] | outcome [6] | outcome [7] | outcome [8]

Nc1ccc(-c2ccc(F)cc2)cc1
inactive: outcome [1] | Potency [2] | outcome [3] | outcome [4] | outcome [5] | outcome [6] | outcome [7] | outcome [8]

CC1(C)CC(O)CC(C)(C)N1[O]
inactive: outcome [1] | Potency [2] | outcome [3] | outcome [4] | outcome [5] | outcome [6] | outcome [7] | outcome [8]

C(/C=C/C=C/Nc1ccccc1)=Nc1ccccc1
inactive: outcome [1] | Potency [2] | outcome [3] | outcome [4] | outcome [5] | outcome [6] | outcome [7]

CCc1ccc2c(c1)C(=O)c1ccccc1C2=O
inactive: outcome [1] | Potency [2] | outcome [3] | outcome [4] | outcome [5] | outcome [6] | outcome [7]

CC(C)Cc1nccs1
inactive: outcome [1] | Potency [2] | outcome [3] | outcome [4] | outcome [5] | outcome [6] | outcome [7] | outcome [8]

CC(C)C/C=C(\C=O)c1ccccc1
inactive: outcome [1] | Potency [2] | outcome [3] | outcome [4] | outcome [5] | outcome [6] | outcome [7] | outcome [8] | Potency [9]

O=C(c1ccc(Cl)cc1)c1ccc(Cl)cc1
inactive: outcome [1] | Potency [2] | outcome [3] | outcome [4] | outcome [5] | outcome [6] | outcome [7] | outcome [8]

CC(C)=CCC[C@H](C)CCO
inactive: outcome [1] | Potency [2] | outcome [3] | outcome [4] | outcome [5] | outcome [6] | outcome [7]

Cc1nc(C)c(C)nc1C
inactive: outcome [1] | Potency [2] | outcome [3] | outcome [4] | outcome [5] | outcome [6] | outcome [7] | outcome [8] | Potency [9] | Potency [10]

CNc1ccccc1
inactive: outcome [1] | Potency [2] | outcome [3] | outcome [4] | outcome [5] | outcome [6] | outcome [7] | outcome [8] | Potency [9]

CC1=CC(=C(c2ccc(N)cc2)c2ccc(N)cc2)C=CC1=N
inactive: outcome [1] | Potency [2] | outcome [3] | outcome [4] | outcome [5] | outcome [6] | outcome [7] | outcome [8] | activation [9] -0.66% [at 6.9 µM]

CCCCCCCCCCCCSC#N
inactive: outcome [1] | Potency [2] | outcome [3] | outcome [4] | outcome [5] | outcome [6] | outcome [7] | outcome [8] | Potency [9]

COC=O
inactive: fluorescence, % of fluorescein [1] -0.112% [at 9.17 µM] | fluorescence, % of fluorescent control [2] -0.168% [at 9.17 µM] | activity change [3] -0.0308% [at 9.17 µM] | fluorescence, % of fluorescent control [4] -0.0562% [at 9.17 µM] | fluorescence, % of Rose Bengal [5] -0.0589% [at 9.17 µM] | fluorescence, % of fluorescent control [6] -0.142% [at 9.17 µM] | fluorescence, % of fluorescein control [7] -0.0327% [at 9.17 µM] | fluorescence, % of fluorescent control [8] -0.259% [at 9.17 µM]

CC(C)NC(=O)c1ccccc1N
inactive: outcome [1] | Potency [2] | outcome [3] | outcome [4] | outcome [5] | outcome [6] | outcome [7] | outcome [8]

Sc1nc(S)nc(S)n1
inactive: outcome [1] | Potency [2] | outcome [3] | outcome [4] | outcome [5] | outcome [6] | outcome [7] | outcome [8]

CC1(COc2ccc(CC3SC(=O)NC3=O)cc2)CCCCC1 (stereo unspecified)
inactive: outcome [1] | Potency [2] | outcome [3] | outcome [4] | outcome [5] | outcome [6] | outcome [7] | outcome [8]

Oc1ccc(Oc2ccccc2)cc1
inactive: outcome [1] | Potency [2] | outcome [3] | outcome [4] | outcome [5] | outcome [6] | outcome [7] | outcome [8]

Cc1cc(C)c(C)c(O)c1
inactive: outcome [1] | Potency [2] | outcome [3] | outcome [4] | outcome [5] | outcome [6] | outcome [7] | outcome [8]

O=C(Nc1ccccc1)c1cc([N+](=O)[O-])ccc1Cl
inactive: outcome [1] | Potency [2] | outcome [3] | outcome [4] | outcome [5] | outcome [6] | outcome [7] | outcome [8]

Cc1ccccc1CCO
inactive: outcome [1] | Potency [2] | outcome [3] | outcome [4] | outcome [5] | outcome [6] | outcome [7] | outcome [8]
